# What was measured:
# Assay in all cases: DAPPL (digital affinity profiling via proximity ligation, sequencing); 10 mM Tris-HCl pH 7.5, 50 mM NaCl, 1 mM DTT, 4% glycerol, room temperature, 30 min; GST-TFs on glutathione beads, 16-mer random dsDNA library, 0.1% formaldehyde crosslink after washing; high values mean tight binding
# [1] = biological target: T1, FEV (Homo sapiens, UniProt Q99581 1-238); conditions: protein: recombinant; tags: N-terminal GST; dsDNA, one strand shown
# T1 sequence: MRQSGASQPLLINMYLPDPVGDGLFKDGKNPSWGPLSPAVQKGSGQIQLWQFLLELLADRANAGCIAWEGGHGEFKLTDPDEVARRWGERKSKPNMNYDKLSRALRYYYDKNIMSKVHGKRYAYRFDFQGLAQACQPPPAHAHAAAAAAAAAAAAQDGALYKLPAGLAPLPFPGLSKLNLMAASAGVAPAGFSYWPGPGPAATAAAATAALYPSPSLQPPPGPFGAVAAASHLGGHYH
# Summary of the method: (§1)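 Binding signal is defined as a hexamer's read frequency for one factor over its frequency for the tag-only sample. To obtain reads, GST-fused human transcription factors were expressed in yeast, captured on glutathione beads, barcoded with DNA and pooled with that sample. Pools met 200 nmole of a 16-mer random double-stranded DNA library in Tris/NaCl/DTT/glycerol buffer for 30 min at room temperature before washing, 0.1% formaldehyde crosslinking, proximity ligation (BsaI/T4 ligase, 1 h, 37 °C), PCR and Illumina NextSeq500 sequencing.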
# [2] = biological target: ETV5 (Homo sapiens, UniProt P41161 1-510); conditions: protein: recombinant; tags: N-terminal GST; dsDNA, one strand shown
# Summary of the method: as §1
# [3] = biological target: HSF1 (Homo sapiens, UniProt Q00613 1-529); conditions: protein: recombinant; tags: N-terminal GST; chain copies: 3; dsDNA, one strand shown
# Summary of the method: as §1
# [4] = biological target: T2, SPIC (Homo sapiens, UniProt Q8N5J4 1-248); conditions: protein: recombinant; tags: N-terminal GST; dsDNA, one strand shown
# T2 sequence: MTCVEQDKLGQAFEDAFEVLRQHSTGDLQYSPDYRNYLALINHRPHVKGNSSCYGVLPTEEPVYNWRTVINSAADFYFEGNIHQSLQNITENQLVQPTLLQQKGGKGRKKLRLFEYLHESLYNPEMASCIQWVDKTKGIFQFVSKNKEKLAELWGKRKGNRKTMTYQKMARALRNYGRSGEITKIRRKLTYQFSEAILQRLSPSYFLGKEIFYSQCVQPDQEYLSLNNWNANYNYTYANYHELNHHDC
# Summary of the method: as §1
# [5] = biological target: ELF4 (Homo sapiens, UniProt Q99607 1-663); conditions: protein: recombinant; tags: N-terminal GST; dsDNA, one strand shown
# Summary of the method: as §1
# [6] = biological target: T3, ELK4 (Homo sapiens, UniProt P28324-2 1-405); conditions: protein: recombinant; tags: N-terminal GST; dsDNA, one strand shown
# T3 sequence: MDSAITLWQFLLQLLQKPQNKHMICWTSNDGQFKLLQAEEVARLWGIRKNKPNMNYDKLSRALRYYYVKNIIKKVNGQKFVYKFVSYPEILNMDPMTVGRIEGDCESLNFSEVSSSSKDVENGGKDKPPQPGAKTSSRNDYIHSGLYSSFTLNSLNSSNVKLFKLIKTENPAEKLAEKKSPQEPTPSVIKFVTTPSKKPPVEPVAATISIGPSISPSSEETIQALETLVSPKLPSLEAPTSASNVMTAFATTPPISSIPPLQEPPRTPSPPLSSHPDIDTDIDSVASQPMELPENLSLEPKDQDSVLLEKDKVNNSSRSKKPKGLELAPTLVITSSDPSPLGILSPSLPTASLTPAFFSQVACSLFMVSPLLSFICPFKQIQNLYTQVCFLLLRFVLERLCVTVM
# Summary of the method: as §1
# [7] = biological target: T4, ETV2 (Homo sapiens, UniProt O00321 1-342); conditions: protein: recombinant; tags: N-terminal GST; dsDNA, one strand shown
# T4 sequence: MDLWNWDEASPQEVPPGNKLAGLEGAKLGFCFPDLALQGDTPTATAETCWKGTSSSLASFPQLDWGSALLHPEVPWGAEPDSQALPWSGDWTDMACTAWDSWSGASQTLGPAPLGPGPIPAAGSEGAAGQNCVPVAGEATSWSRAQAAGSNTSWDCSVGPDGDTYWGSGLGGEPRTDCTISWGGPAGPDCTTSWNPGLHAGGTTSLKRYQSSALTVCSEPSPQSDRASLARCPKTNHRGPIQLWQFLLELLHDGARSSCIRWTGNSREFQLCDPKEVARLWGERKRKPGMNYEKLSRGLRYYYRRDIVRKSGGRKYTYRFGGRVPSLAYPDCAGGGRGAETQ
# Summary of the method: as §1
# [8] = biological target: T5, ELF3 (Homo sapiens, UniProt P78545 1-371); conditions: protein: recombinant; tags: N-terminal GST; dsDNA, one strand shown
# T5 sequence: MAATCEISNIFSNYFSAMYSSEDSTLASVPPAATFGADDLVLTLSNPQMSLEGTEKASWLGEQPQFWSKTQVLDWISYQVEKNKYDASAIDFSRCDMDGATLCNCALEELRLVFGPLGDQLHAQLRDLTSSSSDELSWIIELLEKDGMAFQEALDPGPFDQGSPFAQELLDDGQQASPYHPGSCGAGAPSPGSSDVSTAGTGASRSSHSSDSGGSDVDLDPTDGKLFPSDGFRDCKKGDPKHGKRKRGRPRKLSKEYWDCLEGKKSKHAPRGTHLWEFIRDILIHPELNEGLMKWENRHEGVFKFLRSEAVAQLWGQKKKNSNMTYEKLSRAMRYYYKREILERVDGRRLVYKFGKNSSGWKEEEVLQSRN
# Summary of the method: as §1
# [9] = biological target: CRX (Homo sapiens, UniProt O43186 1-299); conditions: protein: recombinant; tags: N-terminal GST; dsDNA, one strand shown
# Summary of the method: as §1
# [10] = biological target: ETV1 (Homo sapiens, UniProt P50549 1-477); conditions: protein: recombinant; tags: N-terminal GST; dsDNA, one strand shown
# Summary of the method: as §1
# [11] = biological target: T6, ERF (Homo sapiens, UniProt P50548 1-548); conditions: protein: recombinant; tags: N-terminal GST; dsDNA, one strand shown
# T6 sequence: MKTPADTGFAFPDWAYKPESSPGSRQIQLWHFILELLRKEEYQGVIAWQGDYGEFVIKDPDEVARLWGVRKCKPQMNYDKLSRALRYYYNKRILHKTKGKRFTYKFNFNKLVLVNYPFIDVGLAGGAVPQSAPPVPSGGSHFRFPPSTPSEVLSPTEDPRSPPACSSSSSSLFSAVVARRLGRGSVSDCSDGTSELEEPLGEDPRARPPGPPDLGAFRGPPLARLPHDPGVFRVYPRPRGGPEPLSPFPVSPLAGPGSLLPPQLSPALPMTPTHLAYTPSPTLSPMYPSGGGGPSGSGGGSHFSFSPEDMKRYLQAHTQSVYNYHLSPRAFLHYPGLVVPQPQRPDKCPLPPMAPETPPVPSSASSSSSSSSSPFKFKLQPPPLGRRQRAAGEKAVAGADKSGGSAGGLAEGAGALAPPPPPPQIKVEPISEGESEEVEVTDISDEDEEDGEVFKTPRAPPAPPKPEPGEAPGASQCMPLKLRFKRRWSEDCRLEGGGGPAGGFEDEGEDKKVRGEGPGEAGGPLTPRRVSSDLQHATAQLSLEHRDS
# Summary of the method: as §1
# [12] = biological target: T7, ETV3L (Homo sapiens, UniProt Q6ZN32 1-361); conditions: protein: recombinant; tags: N-terminal GST; dsDNA, one strand shown
# T7 sequence: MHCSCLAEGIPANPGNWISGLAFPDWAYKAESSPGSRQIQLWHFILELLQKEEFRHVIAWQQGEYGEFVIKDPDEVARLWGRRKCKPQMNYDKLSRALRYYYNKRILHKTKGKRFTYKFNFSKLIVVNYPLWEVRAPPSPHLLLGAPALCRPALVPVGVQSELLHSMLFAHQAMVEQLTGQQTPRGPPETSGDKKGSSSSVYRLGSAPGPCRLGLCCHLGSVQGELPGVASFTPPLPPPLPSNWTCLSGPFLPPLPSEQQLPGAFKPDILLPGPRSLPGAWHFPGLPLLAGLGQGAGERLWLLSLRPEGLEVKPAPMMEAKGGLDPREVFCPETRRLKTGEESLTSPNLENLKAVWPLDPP
# Summary of the method: as §1
# [13] = biological target: T8, ETS2 (Homo sapiens, UniProt P15036 1-469); conditions: protein: recombinant; tags: N-terminal GST; dsDNA, one strand shown
# T8 sequence: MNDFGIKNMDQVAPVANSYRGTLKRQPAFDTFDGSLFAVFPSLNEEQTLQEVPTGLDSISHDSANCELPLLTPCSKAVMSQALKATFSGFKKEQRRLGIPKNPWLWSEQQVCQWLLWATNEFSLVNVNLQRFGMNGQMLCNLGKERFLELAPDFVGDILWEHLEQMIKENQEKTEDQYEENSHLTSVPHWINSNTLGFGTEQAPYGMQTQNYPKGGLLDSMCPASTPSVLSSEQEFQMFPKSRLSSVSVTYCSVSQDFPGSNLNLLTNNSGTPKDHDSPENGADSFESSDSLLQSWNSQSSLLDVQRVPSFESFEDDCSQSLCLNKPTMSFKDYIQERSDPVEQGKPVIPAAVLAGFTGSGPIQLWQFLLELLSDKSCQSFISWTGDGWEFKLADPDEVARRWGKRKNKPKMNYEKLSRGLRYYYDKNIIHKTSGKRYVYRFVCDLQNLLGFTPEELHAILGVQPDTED
# Summary of the method: as §1
# [14] = biological target: T9, SPDEF (Homo sapiens, UniProt O95238 1-335); conditions: protein: recombinant; tags: N-terminal GST; dsDNA, one strand shown
# T9 sequence: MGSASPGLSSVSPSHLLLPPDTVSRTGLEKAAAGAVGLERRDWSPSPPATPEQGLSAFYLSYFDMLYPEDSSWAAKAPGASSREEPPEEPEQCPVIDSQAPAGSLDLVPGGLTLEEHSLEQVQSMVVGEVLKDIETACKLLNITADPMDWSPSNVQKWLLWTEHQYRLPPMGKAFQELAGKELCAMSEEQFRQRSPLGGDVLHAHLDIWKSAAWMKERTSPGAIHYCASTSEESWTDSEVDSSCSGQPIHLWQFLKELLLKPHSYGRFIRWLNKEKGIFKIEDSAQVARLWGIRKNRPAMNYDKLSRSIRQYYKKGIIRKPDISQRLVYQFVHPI
# Summary of the method: as §1
# [15] = biological target: T10, ETV7 (Homo sapiens, UniProt Q9Y603 1-341); conditions: protein: recombinant; tags: N-terminal GST; dsDNA, one strand shown
# T10 sequence: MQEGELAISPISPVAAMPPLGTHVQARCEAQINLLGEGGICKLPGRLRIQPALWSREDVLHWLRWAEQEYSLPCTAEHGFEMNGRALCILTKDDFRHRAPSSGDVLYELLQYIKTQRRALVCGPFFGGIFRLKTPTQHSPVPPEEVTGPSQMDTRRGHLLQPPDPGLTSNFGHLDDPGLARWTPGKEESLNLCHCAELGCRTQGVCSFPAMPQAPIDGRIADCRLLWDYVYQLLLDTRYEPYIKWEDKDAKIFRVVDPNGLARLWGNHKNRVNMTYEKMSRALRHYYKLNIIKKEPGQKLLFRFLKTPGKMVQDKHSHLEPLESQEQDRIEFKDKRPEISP
# Summary of the method: as §1
# [16] = biological target: T11, ELF5 (Homo sapiens, UniProt Q9UKW6-2 1-255); conditions: protein: recombinant; tags: N-terminal GST; dsDNA, one strand shown
# T11 sequence: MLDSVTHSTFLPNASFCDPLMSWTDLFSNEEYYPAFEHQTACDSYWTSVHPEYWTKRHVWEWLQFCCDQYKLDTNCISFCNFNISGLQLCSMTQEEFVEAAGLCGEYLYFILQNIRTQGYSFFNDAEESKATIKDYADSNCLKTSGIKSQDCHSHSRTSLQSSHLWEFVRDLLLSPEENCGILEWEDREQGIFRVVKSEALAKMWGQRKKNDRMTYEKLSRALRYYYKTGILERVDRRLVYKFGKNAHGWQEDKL
# Summary of the method: as §1
# [17] = biological target: T12, ETV3 (Homo sapiens, UniProt P41162-2 1-143); conditions: protein: recombinant; tags: N-terminal GST; dsDNA, one strand shown
# T12 sequence: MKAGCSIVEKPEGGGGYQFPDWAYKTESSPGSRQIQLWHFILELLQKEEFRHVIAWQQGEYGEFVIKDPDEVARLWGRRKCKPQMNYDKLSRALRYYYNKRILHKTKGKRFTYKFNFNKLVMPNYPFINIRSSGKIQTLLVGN
# Summary of the method: as §1
# [18] = biological target: ETV6 (Homo sapiens, UniProt P41212 1-452); conditions: protein: recombinant; tags: N-terminal GST; dsDNA, one strand shown
# Summary of the method: as §1
# Sequence of ETV5 (P41161 whole entry): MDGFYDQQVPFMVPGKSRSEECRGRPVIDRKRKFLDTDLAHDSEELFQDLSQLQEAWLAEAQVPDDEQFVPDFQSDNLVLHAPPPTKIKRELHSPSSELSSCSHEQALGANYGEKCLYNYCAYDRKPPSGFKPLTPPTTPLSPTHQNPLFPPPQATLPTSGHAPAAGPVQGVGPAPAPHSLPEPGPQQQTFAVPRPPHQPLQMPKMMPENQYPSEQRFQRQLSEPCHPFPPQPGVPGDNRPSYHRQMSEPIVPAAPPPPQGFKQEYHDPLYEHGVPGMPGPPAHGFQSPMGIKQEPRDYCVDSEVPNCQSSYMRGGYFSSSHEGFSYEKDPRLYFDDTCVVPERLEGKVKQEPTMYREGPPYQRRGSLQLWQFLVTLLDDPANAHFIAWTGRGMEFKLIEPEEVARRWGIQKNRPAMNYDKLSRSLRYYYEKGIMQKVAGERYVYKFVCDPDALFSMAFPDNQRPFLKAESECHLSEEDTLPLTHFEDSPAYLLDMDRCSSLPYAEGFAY
# Sequence of CRX (O43186 whole entry): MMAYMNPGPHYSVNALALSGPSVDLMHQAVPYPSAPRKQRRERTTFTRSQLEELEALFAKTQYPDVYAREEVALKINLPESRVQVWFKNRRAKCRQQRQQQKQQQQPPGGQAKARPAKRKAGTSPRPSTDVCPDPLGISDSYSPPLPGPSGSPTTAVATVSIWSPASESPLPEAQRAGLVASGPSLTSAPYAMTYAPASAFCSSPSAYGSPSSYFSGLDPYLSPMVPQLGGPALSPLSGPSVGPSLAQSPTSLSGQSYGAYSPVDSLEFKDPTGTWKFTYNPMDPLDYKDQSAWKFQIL
# Sequence of ETV6 (P41212 whole entry): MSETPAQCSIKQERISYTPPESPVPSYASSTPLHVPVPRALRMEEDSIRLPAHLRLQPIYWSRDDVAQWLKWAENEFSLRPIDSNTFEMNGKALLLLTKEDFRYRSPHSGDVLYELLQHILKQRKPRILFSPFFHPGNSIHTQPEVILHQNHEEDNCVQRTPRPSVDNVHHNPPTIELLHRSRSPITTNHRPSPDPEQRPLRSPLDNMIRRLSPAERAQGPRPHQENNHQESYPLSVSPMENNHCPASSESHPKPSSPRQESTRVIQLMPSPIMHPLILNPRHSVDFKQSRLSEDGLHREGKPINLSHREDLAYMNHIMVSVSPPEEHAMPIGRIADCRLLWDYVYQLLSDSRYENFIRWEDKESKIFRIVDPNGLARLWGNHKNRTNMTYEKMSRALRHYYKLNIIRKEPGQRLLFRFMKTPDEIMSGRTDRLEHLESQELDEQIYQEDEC
# Sequence of ELF4 (Q99607 whole entry): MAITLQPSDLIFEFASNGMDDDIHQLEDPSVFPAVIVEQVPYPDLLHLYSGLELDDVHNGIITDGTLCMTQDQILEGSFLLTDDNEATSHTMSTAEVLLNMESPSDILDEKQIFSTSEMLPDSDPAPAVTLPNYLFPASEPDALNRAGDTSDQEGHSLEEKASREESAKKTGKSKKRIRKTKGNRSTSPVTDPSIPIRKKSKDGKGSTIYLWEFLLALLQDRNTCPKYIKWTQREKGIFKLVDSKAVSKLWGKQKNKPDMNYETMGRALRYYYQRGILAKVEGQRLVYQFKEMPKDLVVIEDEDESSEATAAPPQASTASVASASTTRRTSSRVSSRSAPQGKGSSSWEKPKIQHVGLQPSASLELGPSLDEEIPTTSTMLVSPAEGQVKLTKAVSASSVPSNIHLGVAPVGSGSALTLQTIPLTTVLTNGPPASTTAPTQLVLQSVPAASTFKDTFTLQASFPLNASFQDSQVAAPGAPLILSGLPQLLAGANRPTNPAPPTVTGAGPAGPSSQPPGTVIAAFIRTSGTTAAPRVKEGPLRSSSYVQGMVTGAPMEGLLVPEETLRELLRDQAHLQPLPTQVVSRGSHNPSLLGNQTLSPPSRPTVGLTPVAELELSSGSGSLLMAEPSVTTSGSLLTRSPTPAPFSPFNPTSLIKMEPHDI
# Sequence of ETV1 (P50549 whole entry): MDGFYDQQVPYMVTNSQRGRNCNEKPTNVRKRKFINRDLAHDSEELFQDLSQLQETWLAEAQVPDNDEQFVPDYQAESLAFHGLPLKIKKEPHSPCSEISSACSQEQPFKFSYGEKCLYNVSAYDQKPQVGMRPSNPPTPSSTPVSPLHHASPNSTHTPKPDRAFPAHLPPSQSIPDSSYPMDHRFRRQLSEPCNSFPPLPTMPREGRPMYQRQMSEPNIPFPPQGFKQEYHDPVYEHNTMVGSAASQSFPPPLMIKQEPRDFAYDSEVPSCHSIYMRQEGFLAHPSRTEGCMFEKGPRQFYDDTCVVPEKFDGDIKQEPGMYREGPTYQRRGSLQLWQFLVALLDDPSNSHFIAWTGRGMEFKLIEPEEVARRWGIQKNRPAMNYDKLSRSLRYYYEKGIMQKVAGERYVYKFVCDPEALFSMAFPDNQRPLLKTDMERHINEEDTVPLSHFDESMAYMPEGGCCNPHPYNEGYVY
# Sequence of HSF1 (Q00613 whole entry): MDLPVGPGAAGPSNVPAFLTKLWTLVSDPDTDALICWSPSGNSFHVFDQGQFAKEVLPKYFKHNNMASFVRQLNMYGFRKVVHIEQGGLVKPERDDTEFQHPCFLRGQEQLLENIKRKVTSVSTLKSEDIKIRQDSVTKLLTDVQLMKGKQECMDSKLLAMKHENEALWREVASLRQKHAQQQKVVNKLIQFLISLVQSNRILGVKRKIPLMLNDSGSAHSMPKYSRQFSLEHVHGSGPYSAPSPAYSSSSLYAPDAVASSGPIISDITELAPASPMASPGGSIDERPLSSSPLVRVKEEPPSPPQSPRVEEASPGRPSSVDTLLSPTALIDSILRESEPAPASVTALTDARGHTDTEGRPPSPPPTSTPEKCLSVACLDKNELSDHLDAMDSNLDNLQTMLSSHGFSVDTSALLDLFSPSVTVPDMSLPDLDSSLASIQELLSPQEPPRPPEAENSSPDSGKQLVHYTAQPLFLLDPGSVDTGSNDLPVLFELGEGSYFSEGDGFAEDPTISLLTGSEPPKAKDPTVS
sequence,measurement,setting,value
TTCTCG,binding signal,[1],"1.35 fold enrichment (6-mer frequency, TF over GST control)"
same,binding signal,[2],"1.29 fold enrichment (6-mer frequency, TF over GST control)"
same,binding signal,[3],"4.96 fold enrichment (6-mer frequency, TF over GST control)"
same,binding signal,[4],"1.32 fold enrichment (6-mer frequency, TF over GST control)"
same,binding signal,[5],"1.51 fold enrichment (6-mer frequency, TF over GST control)"
same,binding signal,[6],"1.5 fold enrichment (6-mer frequency, TF over GST control)"
same,binding signal,[7],"1.4 fold enrichment (6-mer frequency, TF over GST control)"
same,binding signal,[8],"1.57 fold enrichment (6-mer frequency, TF over GST control)"
same,binding signal,[9],"2.17 fold enrichment (6-mer frequency, TF over GST control)"
same,binding signal,[10],"1.29 fold enrichment (6-mer frequency, TF over GST control)"
same,binding signal,[11],"1.27 fold enrichment (6-mer frequency, TF over GST control)"
same,binding signal,[12],"1.46 fold enrichment (6-mer frequency, TF over GST control)"
same,binding signal,[13],"1.45 fold enrichment (6-mer frequency, TF over GST control)"
same,binding signal,[14],"1.34 fold enrichment (6-mer frequency, TF over GST control)"
same,binding signal,[15],"1.48 fold enrichment (6-mer frequency, TF over GST control)"
same,binding signal,[16],"1.47 fold enrichment (6-mer frequency, TF over GST control)"
same,binding signal,[17],"1.27 fold enrichment (6-mer frequency, TF over GST control)"
same,binding signal,[18],"1.36 fold enrichment (6-mer frequency, TF over GST control)"

# From PMC7862700, “An all-to-all approach to the identification of sequence-specific readers for epigenetic DNA modifications on cytosine”
